Source: article PMC4336329 (PLoS ONE, 2015)
Among all 310,000 compounds or so, about 14,000 (4.5%) showed an effect of 50% or more. Effects have a minus sign here. The sample holds strong results, similar compounds and a random draw of the others, so the mix is not that of the screen.

biological target: human ether-à-go-go-related gene (hERG) potassium channel (human, UniProt Q12809); experiment: primary screen, population patch clamp on CHO cells stably expressing hERG; higher = less effect of the substance
Sequence (Q12809 whole entry, looked up): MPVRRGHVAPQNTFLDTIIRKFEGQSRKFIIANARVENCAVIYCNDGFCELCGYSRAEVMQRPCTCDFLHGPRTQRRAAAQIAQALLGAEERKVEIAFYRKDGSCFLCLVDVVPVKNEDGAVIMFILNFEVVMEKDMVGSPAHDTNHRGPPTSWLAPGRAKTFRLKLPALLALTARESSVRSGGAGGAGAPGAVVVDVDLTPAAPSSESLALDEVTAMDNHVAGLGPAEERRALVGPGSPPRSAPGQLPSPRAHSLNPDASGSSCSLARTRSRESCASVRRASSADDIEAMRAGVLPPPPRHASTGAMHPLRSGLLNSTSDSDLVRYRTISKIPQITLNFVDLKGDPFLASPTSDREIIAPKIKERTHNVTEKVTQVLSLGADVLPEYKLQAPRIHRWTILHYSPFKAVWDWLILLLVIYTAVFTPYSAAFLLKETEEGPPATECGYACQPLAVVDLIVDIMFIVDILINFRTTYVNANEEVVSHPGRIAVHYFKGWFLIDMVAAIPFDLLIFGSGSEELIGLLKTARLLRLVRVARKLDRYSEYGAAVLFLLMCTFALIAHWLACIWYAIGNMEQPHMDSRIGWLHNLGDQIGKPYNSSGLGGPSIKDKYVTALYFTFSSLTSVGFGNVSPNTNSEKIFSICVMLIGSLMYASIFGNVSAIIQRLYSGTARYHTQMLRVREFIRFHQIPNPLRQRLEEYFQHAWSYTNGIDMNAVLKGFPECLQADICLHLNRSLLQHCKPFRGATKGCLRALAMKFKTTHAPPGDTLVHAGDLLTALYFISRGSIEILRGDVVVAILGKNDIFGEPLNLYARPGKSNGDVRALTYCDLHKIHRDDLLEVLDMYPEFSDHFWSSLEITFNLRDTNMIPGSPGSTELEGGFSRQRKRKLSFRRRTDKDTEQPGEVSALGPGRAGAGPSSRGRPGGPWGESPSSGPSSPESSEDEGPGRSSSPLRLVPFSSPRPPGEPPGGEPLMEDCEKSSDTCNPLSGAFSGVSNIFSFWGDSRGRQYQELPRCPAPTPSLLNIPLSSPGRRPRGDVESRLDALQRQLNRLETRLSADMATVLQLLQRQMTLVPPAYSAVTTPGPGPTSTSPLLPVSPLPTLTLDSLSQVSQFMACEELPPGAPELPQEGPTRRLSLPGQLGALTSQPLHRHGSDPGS
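Also: peak tail current of the secondary pulse compared with the same well before compound.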

In order of falling “hERG current change (%, negative = inhibition) at 10uM” value:
1. CCN(CC)C(=O)Cn1cc(C(=O)C(=O)NCCCn2ccnc2)c2ccccc21  27.8%
2. CC(C)(C)S(=O)(=O)/C(C#N)=N/Nc1ccc(C#N)cc1  22.1%
3. C=CCn1c(O)c(C=NCCCOc2ccc(CC)cc2)c(=O)[nH]c1=S  21.8%
4. CCc1ccc(NC(=O)C2CCN(S(=O)(=O)c3ccc4c(c3)NC(=O)C(C)S4)CC2)cc1 (centres unmarked)  19.2%
5. O=C(CSc1nc(C(F)(F)F)cc(=O)[nH]1)N1CCCC1  19%
6. CC(C)C(OC(=O)CN1C(=O)c2ccccc2C1=O)C(=O)NC1CCCC1 (centres unmarked)  18.7%
7. OCC1(CC2CCCCO2)CCN(Cc2nc3ccccc3[nH]2)CC1 (centres unmarked)  18%
8. O=C(CCNS(=O)(=O)c1ccccc1)Nc1ccccc1  17.8%
9. CCCN1C(=O)COc2ccc(C(=O)c3ccccc3C(=O)O)cc21  17.7%
10. O=C(CCn1cnc2ccccc2c1=O)Nc1ccc2c(c1)OCCO2  15.1%
11. COc1ccc(-c2cc(-c3n[nH]c(=S)n3-c3ccccc3Cl)[nH]n2)cc1  13.5%
12. CO/N=C/CC(=O)Nc1ccc(F)cc1F  13.3%
13. COC(=O)CNC(=O)C12CC3CC(C1)CC(c1ccc(C)cc1)(C3)C2  12.9%
14. CN(CCc1ccccn1)C(=O)Nc1ccc(F)cc1  12.7%
15. O=C(NC(=S)N(Cc1ccccc1)Cc1ccccc1)C1CCCCC1  12.6%
16. Cc1nc(CCNC(=O)CC2C(=O)NCCN2Cc2ccc(F)cc2)sc1C (centres unmarked)  12.3%
17. O=C(COc1ccc(Cl)cc1)NCC(=O)N/N=C/c1cccs1  12%
18. Cc1cc(C(=O)N(C)C2CCCCC2)no1  11.7%
19. COc1ccc(O)c(CN2CCCC(C(=O)c3sccc3C)C2)c1 (centres unmarked)  9.89%
20. O=S(=O)(Nc1cccnc1)c1cc(Cl)ccc1Cl  9.51%
21. CC(=O)O[C@H]1CC[C@@]2(C)[C@@H](CC[C@@H]3[C@@H]2CC[C@]2(C)[C@@H](C(C)(C)O)C[C@@H]32)C1  9.09%
22. COc1ccc(C2CC(c3ccccc3)=NN2C(=O)CCC(=O)O)cc1 (centres unmarked)  8.77%
23. COc1cccc(NC(=O)c2nn(C)c3c2CS(=O)(=O)c2ccccc2-3)c1  8.68%
24. O=C(Oc1coc(CSc2nnc(NC(=O)c3cccs3)s2)cc1=O)c1ccccc1  7.37%
25. O=C(OCc1cccc([N+](=O)[O-])c1)c1ccc2ccccc2n1  7.33%
26. CCCCNC(=O)Nc1c(C(=O)OCC)[nH]c2ccccc12  6.83%
27. Cc1c(C(=O)Nc2cccc(S(=O)(=O)N3CCCC3)c2)oc2ccccc12  5.98%
28. COc1cc2nc(/C=C/c3cc(OC)c(OC)c(OC)c3)sc2cc1SC  5.92%
29. O=C(Nc1nc(-c2ccc(Cl)cc2)cs1)c1cccnc1  5.68%
30. Cn1c(N)c(C(=O)CNC2CCCCC2)c(=O)n(C)c1=O  5.61%
31. COCc1ccc(CN2CCCC(C(=O)c3sccc3C)C2)o1 (centres unmarked)  5.56%
32. COc1ccc(Cc2nnc(NC(=O)c3ccco3)s2)cc1OC  5.42%
33. Cc1ccsc1C(=O)C1CCCN(CCO)C1 (centres unmarked)  5.34%
34. O=C(CN1C(=O)C2CCCCC2C1=O)Nc1nc(-c2ccc(F)cc2)cs1 (centres unmarked)  5.21%
35. COc1ccccc1/C=N/Nc1nc(C)c(C(C)=O)s1  5%
36. CCc1ccc(CN2CCCC(C(=O)c3sccc3C)C2)o1 (centres unmarked)  2.99%
37. Cc1ccc(C)c(N2CCN(c3ncccc3[N+](=O)[O-])CC2)c1  2.42%
38. Cc1ccc(NCc2ccco2)cc1C.O=C(O)C(=O)O  1.93%
39. COc1ccc(C(=O)N2CCN=C2SC)cc1  1.04%
40. CC1(C)C(C#N)=C(N)Oc2c1c(=O)oc1ccccc21  0.829%
41. Nn1c(Cc2cccc3ccccc23)nnc1SC1CCOC1=O (centres unmarked)  -0.158%
42. CCOC(=O)C1CCCN(Cc2cc(OC)c(O)c(OC)c2)C1 (centres unmarked)  -2.31%
43. CN1Cc2c(N3CCOCC3)nc(SCCC#N)c(C#N)c2CC1(C)C  -2.45%
44. O=C(CCS(=O)(=O)c1ccccc1)Nc1ccc(Cl)cn1  -3.42%
45. COc1cc(NC(=O)C2=C(C)OCCS2)c(Cl)cc1C(=O)NCCN(C)C  -3.65%
46. COc1ccc(NS(=O)(=O)c2cccc(NC(=O)NC3CCCCC3)c2)cc1  -4.21%
47. c1ccc2[nH]c(CSc3nccs3)nc2c1  -6.76%
48. Cc1ccc(-c2cc(C(=O)N/N=C/C=C/c3ccccc3)n[nH]2)o1  -7.76%
49. COc1ccc(COC(=O)Nc2cn(C)nc2C(F)(F)F)cc1  -7.76%
50. O=C(Cn1cnc2c(nnn2Cc2ccccc2)c1=O)c1ccccc1  -8%
51. CCOCCCNC(=O)c1cc(Cl)c(NC(=O)C2=C(C)OCCS2)cc1OC  -9.78%
52. Cc1ccc(CN2CCCC(C(=O)c3sccc3C)C2)o1 (centres unmarked)  -11%
53. COCCN(Cc1cc2ccc(C)c(C)c2nc1Cl)C(=O)N1CCOCC1  -11%
54. CCCNC(=O)c1cc(Cl)c(NC(=O)C2=C(C)OCCS2)cc1OC  -14.5%
55. C=C(C)C(=O)N1CC2(CC(c3cccc(NC(=O)COc4ccc(Cl)cc4)c3)=NO2)C[C@@H]1C(N)=O (some centres unmarked)  -15.3%
56. OCCC1CN(Cc2nc3ccc(F)cc3[nH]2)CCN1C1CCCC1 (centres unmarked)  -15.9%
57. CC(OC(=O)CC1CC2CCC1C2)C(=O)Nc1ccc(C(N)=O)cc1 (centres unmarked)  -16%
58. CC(c1ccccc1)N1C(=O)c2ccc(C(=O)NCc3cccnc3)cc2C1=O (centres unmarked)  -18.4%
59. CC(Oc1ccccc1)C(=O)N1CCC2(CC1)Oc1ccc(F)cc1C(=O)C21CC(c2cccnc2)=NO1 (centres unmarked)  -20.5%
60. O=C(CN1CCCC1)Nc1ccc(NC(=O)Nc2ccccc2Cl)cc1  -21.5%
61. CCN1CCN(Cc2ccc(NC(=O)Nc3ccccc3Cl)cc2)CC1  -22.8%
62. O=C(NCCCc1ccccc1)c1cccc([N+](=O)[O-])c1  -23%
63. Cc1ccccc1CC1(CO)CCCN(Cc2cn[nH]c2-c2ccccc2)C1 (centres unmarked)  -23.9%
64. Cc1onc(-c2c(Cl)cccc2Cl)c1C(=O)Nc1nc(C(C)(C)C)cs1  -26.4%
65. O=C(COc1ccccc1)Nc1ccc(CN2CCCCC2)cc1  -26.9%
66. NC(=O)C1CCN(Cc2ccc(OCc3ccccc3)cc2)CC1.O=C(O)C(=O)O  -29.5%
67. Cc1ccc(C(=O)Nc2ccc(CN3CCCCC3)cc2)c(C)c1  -35.2%
68. O=C(NCc1ccccn1)C1CCN(Cc2cccc(OCc3ccccc3)c2)CC1.O=C(O)C(=O)O  -35.7%
69. CCN(CC)C(=O)C1CCN(Cc2cccc(OCc3ccccc3)c2)CC1.O=C(O)C(=O)O  -39.6%
70. [Cl-].c1ccc(COc2ccc(-c3sc(Nc4ccccc4)n[n+]3-c3ccccc3)cc2)cc1  -43.9%
71. COc1cc(NC(=O)C2=C(C)OCCS2)c(Cl)cc1C(=O)NCCN1CCN(C)CC1  -47.1%
72. COc1cc(CN2CCCC(C(=O)c3ccc(C(C)(C)C)cc3)C2)cc(OC)c1O (centres unmarked)  -47.3%
73. COc1cc(CN2CCCC(C(=O)c3sccc3C)C2)cc(OC)c1O (centres unmarked)  -47.8%
74. CCN(CC)C(=O)C1CCN(Cc2ccc(OCc3ccccc3)cc2)CC1.O=C(O)C(=O)O  -48.7%
75. COc1cc(CN2CCCC(C(=O)c3sccc3C)C2)cc(Cl)c1O (centres unmarked)  -53.8%
76. OCC1(CCOc2ccccc2)CCN(Cc2nc3ccc(F)cc3[nH]2)CC1  -55%
77. O=C(Nc1ccc(CN2CCCCC2)cc1)Nc1ccccc1Cl  -59%
78. CCN(CC)CCCNC(=O)c1cc(Cl)c(NC(=O)C2=C(C)OCCS2)cc1OC  -61.5%
79. COc1cc(OC)c(OC)cc1CN1CCCC(C(=O)c2sccc2C)C1 (centres unmarked)  -63.4%
80. COc1ccc(OC)c(CN2CCCC(C(=O)c3sccc3C)C2)c1 (centres unmarked)  -63.9%
81. CCCCN(C)C(=O)C1CCN(Cc2cccc(OCc3ccccc3)c2)CC1.O=C(O)C(=O)O  -67.7%
82. C=CCN(CC=C)C(=O)C1CCN(Cc2ccc(OCc3ccccc3)cc2)CC1.O=C(O)C(=O)O  -68%
83. Cc1ccc(OCC(=O)Nc2ccc(CN3CCCCC3)cc2)c(C)c1  -69.4%
84. OCC1(CCOc2ccccc2)CCN(Cc2cn[nH]c2-c2ccc(F)cc2)CC1  -71.6%
85. COc1ccc(CN2CCCC(C(=O)c3sccc3C)C2)cc1O (centres unmarked)  -71.9%
86. COc1cc(CN2CCCC(C(=O)c3ccc(SC)cc3)C2)cc(Cl)c1O (centres unmarked)  -72.8%
87. CCN1CCN(CCNC(=O)c2cc(Cl)c(NC(=O)C3=C(C)OCCS3)cc2OC)CC1  -73.4%
88. CCCCN(C)C(=O)C1CCN(Cc2ccc(OCc3ccccc3)cc2)CC1.O=C(O)C(=O)O  -73.4%
89. OCC1(CCOc2ccccc2)CCN(Cc2cn[nH]c2-c2ccccc2)CC1  -74.4%
